# Reference: PubChem BioAssay AID1851 (National Center for Advancing Translational Sciences (NCATS), 2009)
# The campaign covered roughly 16,000 compounds. About 2,600 (16%) were called active. Inconclusive results (about 20%) are left out. The call rests on the fitted dose curve; in most records, active means well fitted curve in the direction sought with a large enough effect; inconclusive means small, poorly fitted or top-dose-only effect, or effect the other way; inactive means no such curve, though single readings can be large or run the other way. These entries were drawn from the full list.
# Target: Cytochrome P450 2D6 (Homo sapiens) (UniProt P10635)
# Sequence (P10635 whole entry, looked up): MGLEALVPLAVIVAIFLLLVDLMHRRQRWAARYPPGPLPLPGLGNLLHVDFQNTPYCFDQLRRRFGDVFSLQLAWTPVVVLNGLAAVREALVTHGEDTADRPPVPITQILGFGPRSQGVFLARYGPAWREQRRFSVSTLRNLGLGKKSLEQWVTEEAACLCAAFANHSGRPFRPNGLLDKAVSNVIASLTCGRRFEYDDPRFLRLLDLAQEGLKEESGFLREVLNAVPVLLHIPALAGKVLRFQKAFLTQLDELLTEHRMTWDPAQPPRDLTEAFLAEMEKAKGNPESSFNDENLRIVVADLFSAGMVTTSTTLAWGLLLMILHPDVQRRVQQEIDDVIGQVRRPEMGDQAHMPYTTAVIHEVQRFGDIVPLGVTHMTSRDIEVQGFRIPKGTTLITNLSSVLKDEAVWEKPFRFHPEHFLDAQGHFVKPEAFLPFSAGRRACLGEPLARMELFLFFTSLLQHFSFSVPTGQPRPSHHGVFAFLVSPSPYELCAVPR
# Experiment: Cytochrome panel assay with activity outcomes
# Conditions: recombinant CYP, pro-luciferin dealkylation, luminescence, p450-cyp2d6; series mostly up to 57.1 µM
# On the % scale 0 is the no-effect control and ±100 the full control effect.
Structure (SMILES),AC50,"activity, negative = inhibition"
CC[C@@H]1CN2CCc3cc(OC)c(OC)cc3[C@H]2C[C@@H]1C[C@H]1NCCc2cc(OC)c(OC)cc21,inactive,–
CCCN1C(=O)/C(=C/c2ccc(C)s2)SC1=Nc1ccc(OC)cc1,inactive,–
COC(=O)c1ccccc1OCC(=O)N1CCN(c2ccc(Cl)cc2)CC1,inactive,–
CC(=O)NCCNc1nc(-c2ccccc2C(F)(F)F)nc2ccccc12,3.98 µM (active),–
N#CCCn1c(=O)c(-c2ccccc2)nc2cnc(Nc3ccccc3)nc21,inactive,–
Cn1c(=O)c2[nH]c(-c3ccc(S(=O)(=O)O)cc3)nc2n(C)c1=O,inactive,–
C[C@@H](C1=C(CCN(C)C)Cc2ccccc21)c1ccccn1,12.6 µM (active),–
COc1ccc(-n2c(=O)c(-c3ccc(F)cc3)nc3cnc(N4CCOCC4)nc32)cc1,inactive,–
O=C(c1cccc(F)c1)N1CCC2(CC1)CCN(c1ccccc1)CC2,inactive,–
CN1CCCC2(CCN(C(=O)c3cccn3C)CC2)C1,inactive,–
CC1CN(C(=O)COc2ncnc3ccccc23)CC(C)O1 (configuration not stated),inactive,–
Cc1ccc(C(OC(=O)c2ccco2)C(=O)NC2CCCCC2)cc1 (configuration not stated),inactive,–
COc1cc(C2SCCCCCCCCCCSC(c3ccc(O)c(OC)c3)SCCCCCCCCCCS2)ccc1O (configuration not stated),–,6.94% [at 11.4 µM] (inactive)
OCCNc1ncnc2c1ncn2[C@@H]1O[C@@H](CO)[C@H](O)[C@@H]1O,–,3.15% [at 11.4 µM] (inactive)
NNc1nncc2ccccc12,inactive,–
Cc1noc(C)c1-c1ccc2ncnc(N3CCN(C)CC3)c2c1,inactive,–
CCCN[C@@H](C)C(=O)Nc1c(C)csc1C(=O)OC,inactive,–
CC(=O)N1CC2(CC2)CC1c1ccccc1 (configuration not stated),inactive,–
CC(=O)N1CCC2(CCCN(C(c3ccccc3)c3ccccc3)C2)CC1,7.94 µM (active),–
COc1ccc(-c2cnnn2-c2ccc(NC(=O)c3ccco3)cc2)cc1OC,10 µM (active),–
CN(C)[C@@H]1C(=O)C(C(N)=O)=C(O)[C@]2(O)C(=O)C3=C(O)c4c(O)ccc(Cl)c4[C@H](O)[C@H]3C[C@@H]12,inactive,–
C[C@@]12CC3CC(N)(C1)C[C@@](C)(C3)C2,–,-15.5% [at 25.6 µM] (inactive)
CC1CCN(CC[C@@H]2CCCN2S(=O)(=O)c2cccc(O)c2)CC1,15.8 µM (active),–
CO/N=C(\C)CCN1CCCc2nc(C)c(C)cc21,3.98 µM (active),–
Fc1ccc(SCCc2ccncc2)cc1,5.01 µM (active),–
COCCCNC(=O)C1C2C=CC3(CN(Cc4ccc(C)cc4)C(=O)C13)O2 (configuration not stated),inactive,–

Structure (SMILES),AC50,"activity, negative = inhibition"
CC(C)Cn1cnc2c(SCc3ccccn3)nc(N)nc21,–,6.1% [at 11.4 µM] (inactive)
CCCCc1ccc(-c2nc(NC(=O)C3C4CCC(O4)C3C(=O)O)sc2C)cc1 (configuration not stated),inactive,–
CCCNC(=O)OC[C@@H]1O[C@H](CCO/N=C(\C)CCC(=O)OC[C@@H]2O[C@H](c3ccccc3)C=C[C@@H]2Oc2ccc(OC)cc2)C=C[C@@H]1Oc1ccc(OC)cc1,–,5.63% [at 11.4 µM] (inactive)
CCCOc1ccccc1-c1nc2n[nH]nc2c(=O)[nH]1,inactive,–
CSc1nc(-c2ccccc2)nn1C(=O)c1ccccc1,inactive,–
COc1cc(OC)cc(C(=O)NCC(=O)OC2CCOC2=O)c1 (configuration not stated),inactive,–
Cc1cnc(CNc2ccnc(-c3ccccc3C(F)(F)F)n2)cn1,inactive,–
O=C(CSc1nc2ccccc2c(=O)n1CCCC(=O)N1CCCC1)NCc1ccco1,inactive,–
Cn1cc(-c2nc3cncnc3n(Cc3ccccc3Cl)c2=O)c2ccccc21,inactive,–
COc1cccc(-c2cncnc2NCc2ccc(OC)cc2OC)c1,7.94 µM (active),–
Cc1cc(N2C(=O)C(O)=C(C(=O)c3cccs3)C2c2cccc(O)c2)no1 (configuration not stated),inactive,–
CN(C)CCCn1c2c3ccccc3ccc2c2oc(=O)c3ccccc3c21,1.26 µM (active),–
Cc1ccc(/C(C#N)=C/c2cccc([N+](=O)[O-])c2)cc1,–,8% [at 11.4 µM] (inactive)
C/C(=N/S(=O)(=O)c1ccc(Cl)c(Cl)c1)OCC(C)(C)C,–,8.65% [at 11.4 µM] (inactive)
CC(Oc1ccccc1)c1ccnn1S(=O)(=O)c1ccccc1 (configuration not stated),inactive,–
CC1=NN(c2ccccc2)C(=O)C1C(=O)c1ccc(Cl)cc1 (configuration not stated),inactive,–
COc1ccc(C=Nc2c(O)ccc3ccccc23)cc1OC,–,-7.34% [at 11.4 µM] (inactive)
CC1Cc2ccccc2N1C(=O)CSc1nnnn1C(C)C (configuration not stated),inactive,–
CCn1c(Cc2ccccc2)nnc1SCC(=O)NC(C)(C)C,inactive,–
O=C(N/N=C/c1c[nH]c2ccccc12)c1cc(-c2ccc(-c3ccccc3)cc2)n[nH]1,inactive,–
O=C(Nc1ccc(S(=O)(=O)N2CCOCC2)cc1)c1ccc(CN2CCc3ccccc3C2)cc1,0.178 µM (active),–
CC1(C)CCC(NC(=O)[C@H](N)CCC(=O)O)CC1,inactive,–
CCCC(=O)Nc1nc(C(=O)OCC)cs1,inactive,–
COc1ccc2nc(N3C(=O)CC(Cc4ccc(Cl)cc4)C3=O)sc2c1 (configuration not stated),inactive,–
Cn1c(=O)[nH]c(=O)c2c1nc(CN1CCOCC1)n2Cc1ccccc1,inactive,–
O=S(=O)(c1ccccc1)N1CCC2(CC1)CN(Cc1nccs1)C2,inactive,–

Structure (SMILES),AC50,"activity, negative = inhibition"
Cc1ccc2c(c1)nnn2C1CCN(CC(=O)N2c3ccccc3CC2C)CC1 (configuration not stated),25.1 µM (active),–
Cc1cc(NC(=O)c2ccccc2Cl)no1,inactive,–
Oc1ccccc1CNn1cnnc1,inactive,–
O=C(NCCCCc1ccccc1)C1CC(c2ccccc2[N+](=O)[O-])=NO1 (configuration not stated),0.1 µM (active),–
CCOc1ccccc1Oc1coc2cc(OC)ccc2c1=O,0.501 µM (active),–
C/C(C[n+]1ccccc1)=N\N=C(N)N,–,6.81% [at 11.4 µM] (inactive)
Brc1ccccc1OCCOCCOc1cccc2cccnc12,inactive,–
Cc1cccc(C)c1NC(=O)C(c1ccccc1)N1CCC1=O (configuration not stated),inactive,–
C[C@@H]1Cc2ccccc2N1NC(=O)c1ccc(Cl)c(S(N)=O)c1 (some centres not stated),inactive,–
COCCCn1nnnc1SCC(=O)N1CCCC1,inactive,–
COc1ccc2c3c(ccc2c1)N[C@H](C(=O)O)CC3,–,3.59% [at 11.4 µM] (inactive)
CS(=O)(=O)N1CCN(c2ccc(C(=O)NC3C4CC5CC(C4)CC3C5)cc2[N+](=O)[O-])CC1 (configuration not stated),inactive,–
CCOC(=O)Nc1ccc(NCc2ccc(F)cc2)nc1N,31.6 µM (active),–
CCN(CC)C(=O)C1=C(C)NC(=S)NC1c1cn(-c2ccccc2)nc1-c1ccc(Cl)cc1 (configuration not stated),inactive,–
Cc1cccc(CNc2ncnc3ccc(-c4cccnc4)cc23)c1,12.6 µM (active),–
O=C(COC(=O)c1cnccn1)NCc1ccccc1,inactive,–
CC(=O)OC[C@H]1O[C@@H](O/N=C(\C)CCN2CCc3nc(-c4ccccc4)c(-c4ccccc4)cc3C2)[C@H](OC(C)=O)[C@@H](OC(C)=O)[C@H]1OC(C)=O,3.16 µM (active),–
COc1ccccc1-c1ccc2ncnc(Nc3ccccc3)c2c1,10 µM (active),–
COc1ccc(N2CCN(c3nc(Nc4ccc(F)cc4)nc(OC)n3)CC2)cc1,inactive,–
Cc1cc2c(=O)[nH]c(N)nc2nc1C,–,14.7% [at 11.4 µM] (inactive)
CCCC(O)(CCC)C(=O)NN1CCCCC1,inactive,–
CSc1nc(-c2ccc(C)cc2)nc(C(Cl)Cl)n1,inactive,–
CC1CCCC(NC(=O)C2CCN(S(=O)(=O)N3CCC4(CC3)OCCO4)CC2)C1C (configuration not stated),inactive,–
COc1ccc(-n2c(=O)c(C)nc3cnc(N4CCOCC4)nc32)cc1,inactive,–
COC(=O)c1c(-n2c(C)cc(C=O)c2C)sc2c1CCCC2,inactive,–
CC(C)OCCCN1C(=O)c2ccccc2C1C(=O)NC1CCCCC1 (configuration not stated),inactive,–

Structure (SMILES),AC50,"activity, negative = inhibition"
CCn1c(SCC(=O)c2ccccc2)nnc1-c1cccs1,14.1 µM (active),–
Clc1ccc(CN2CCCN(Cc3ccc(Cl)cc3)C2c2cc3ccccc3c3ccccc23)cc1,0.2 µM (active),–
COCCn1nc2cc(C(=O)NCc3cc(C(F)(F)F)cc(C(F)(F)F)c3)ccc2c1OC,2.51 µM (active),–
CC(C)c1ccc(O)c(NC(=O)c2ncn[nH]2)c1,inactive,–
C[C@@](N)(C(=O)O)c1ccc(P(=O)(O)O)cc1,inactive,–
CN(C)c1ncnc2ccc(-c3ccoc3)cc12,10 µM (active),–
Cc1ccc(-c2c(C)sc(NC(=O)C3C4CCC(O4)C3C(=O)O)c2C(=O)OC(C)C)cc1 (configuration not stated),inactive,–
N#Cc1ccccc1-c1cncnc1NCc1cccnc1,inactive,–
COc1ccc(/C=C2\CCCC3C2=NN(C(=O)c2ccco2)C3c2ccc(OC)c(OC)c2)cc1OC (configuration not stated),inactive,–
CCCCCCC1CC(C)(/C(C)=N/NC(N)=O)OC1=O (configuration not stated),inactive,–
CCNc1ncc2ncc(=O)n(C[C@H]3CCCO3)c2n1,inactive,–
CN(CC(=O)O/N=C(\N)c1ccccn1)S(=O)(=O)c1ccccc1,inactive,–
CC(=O)COc1ccc2c(C)c(C)c(=O)oc2c1,inactive,–
Clc1ccccc1NN(Cc1ccccn1)c1ccccc1Cl,–,-11.2% [at 11.4 µM] (inactive)
CC(=O)OC[C@@H]1O[C@@H](O/N=C2/C[C@@H](O)[C@@H](O)[C@@H]3[C@@H]4C(=O)N([C@@H](C)c5ccccc5)C(=O)[C@H]4CC[C@@H]23)[C@H](OC(C)=O)[C@H](OC(C)=O)[C@@H]1OC(C)=O,–,-0.595% [at 11.4 µM] (inactive)
COc1cc(OC)cc(C(=O)NC(=S)Nc2ccc(Cl)c(C(=O)O)c2)c1,inactive,–
COC(=O)c1cc(C(=O)c2cccc(Cl)c2Cl)cn1C,inactive,–
O=c1c(C=Nc2ccc(Oc3ccccc3)cc2)c[nH]n1-c1cccc(Cl)n1,inactive,–
Cc1[nH]nc(-c2ccc(O)cc2O)c1-c1ccc(Cl)cc1,3.55 µM (active),–
COc1cccc(N=Cc2c[nH][nH]c2=O)c1,inactive,–
O=C(Nc1ccccc1N1CCOCC1)c1cnccn1,inactive,–
Cc1cccc(C)c1NC(=O)C[N+](C)(C)C,inactive,–
CC1CC(C)CN(CCCNC(=O)C2CCCN(c3nnc(N4CCCC4=O)s3)C2)C1 (configuration not stated),inactive,–
O=C(NCCN1CCN(C(=O)C(c2ccccc2)c2ccccc2)CC1)C(=O)Nc1ccccc1,inactive,–
